Screening data (PubChem)
Only some compounds are listed: those with a hit (about 27% of all), similar ones and a draw of the others.
CYP2C19 inh = blocks human cytochrome P450 2C19; CYP2C19 Supersomes, luciferin-H EGE luminescence, 30 min; inhibition, % at 5 µM; 21% of 96,000 active; P33261;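 active = CYP2C19 inhibition above a set limit at 5 µM in the primary screen, cut at about 50% in these data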;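 note: plate controls were negative control wells for no effect and 2.5 mM tranylcypromine positive control for full effect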
CYP2C9 inhib = inhibitors of human CYP2C9. CYP2C9 Supersomes, luciferin-H conversion, luminescence. 20% of 96,000 active. P11712. inhibition, % at 5 µM;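 active = blocking of liver enzyme CYP2C9 beyond about 50% at 5 µM, limit read from the data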
Target sequence (P11712 whole entry, looked up): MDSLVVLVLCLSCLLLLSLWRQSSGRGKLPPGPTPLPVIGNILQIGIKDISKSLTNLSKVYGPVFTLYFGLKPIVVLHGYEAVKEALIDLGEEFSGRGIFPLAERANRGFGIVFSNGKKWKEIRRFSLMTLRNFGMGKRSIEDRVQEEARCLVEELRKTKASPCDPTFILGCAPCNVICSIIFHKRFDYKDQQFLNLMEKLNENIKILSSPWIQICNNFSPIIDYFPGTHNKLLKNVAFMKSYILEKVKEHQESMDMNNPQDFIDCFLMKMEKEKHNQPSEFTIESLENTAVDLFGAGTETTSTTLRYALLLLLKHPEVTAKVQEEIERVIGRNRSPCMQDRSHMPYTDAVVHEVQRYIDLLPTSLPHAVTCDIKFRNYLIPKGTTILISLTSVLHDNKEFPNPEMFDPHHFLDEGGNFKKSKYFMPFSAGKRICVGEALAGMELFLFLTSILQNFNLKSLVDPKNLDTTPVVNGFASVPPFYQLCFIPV
CYP2C9 activ = activators of human CYP2C9. P11712. recombinant CYP2C9, luciferin-H conversion, luminescence; hits give high values; factor 1 = untreated enzyme, 0 = blocked. activation factor at 5 µM. 1.4% of 96,000 active;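 active = activation factor of 2 or more for CYP2C9 at a 5 µM dose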;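 note: 0 = sulfaphenazole-blocked wells and 1 = vehicle-only wells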
CYP2C19 act = increases human CYP2C19 enzyme activity. P33261. recombinant CYP2C19, luciferin-H EGE luminescence; hits give high values; 0 = fully inhibited enzyme, 1 = untreated enzyme. activation factor at 5 µM. 96,000 tested, under 10 active. AID 1025;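 active = activation factor of at least 2 at 5 µM in the primary screen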;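 note: 0 = wells with 2.5 mM tranylcypromine and 1 = vehicle-only wells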
Cav32 inh = human Cav3.2 channel inhibition, primary screen. O95180. 4% of 100,000 active. Cav3.2-expressing cells, Fluo-4 calcium fluorescence FDSS; hits give low values. B-score at 10 µM. AID 449739;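 active = single-dose well whose peak fluorescence ratio is a statistical outlier from its plate by either plate-standardised score or position-corrected B-score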
An asterisk follows results filed as active; nt = no result given.

SMILES	CYP2C19 inh	CYP2C9 inhib	CYP2C9 activ	CYP2C19 act	Cav32 inh
COc1ccc(NC(=O)c2nc3nc(C)cc(C(F)F)n3n2)cc1OC	1	-11	1.1	1	0.53
Cc1ccc(-c2cc(C(=O)OCC(=O)Nc3cc(C)on3)c3ccccc3n2)c(C)c1	25	79*	0.2	0.7	-1.4
Cc1ccc(CN2[C@@H](CC(C)C)COCCS2(=O)=O)cc1	nt	nt	nt	nt	-0.35
COc1cc(OC)cc(C(=O)Nc2ccccc2NC(C)=O)c1	35	26	0.7	0.7	1.4
Cc1ccc(C2Nc3ccccc3C(=O)N2Cc2ccco2)cc1 (configuration not stated)	37	86*	0.1	0.6	-2
Cc1occc1-c1nnc(SCC(=O)NCCc2ccccc2)n1Cc1ccccc1	32	55*	0.5	0.7	-5*
CC(C)c1nnc(NC(=O)CSc2ccccc2)s1	63*	62*	0.4	0.4	-1
COc1ccc(-c2oc(NC(C)=O)c(C#N)c2-c2ccc(OC)cc2)cc1	57*	72*	0.3	0.4	-0.72
CC(C)(C)OC(=O)[C@H](Cc1ccccc1)NC(=O)c1nc[nH]c1C(=O)NC1CCN(C(=O)OC(C)(C)C)CC1	nt	nt	nt	nt	-1.2
CCOC(=O)C1=C(C)OC(N)=C(C#N)C1c1cc2ccccc2nc1N1CCCCC1 (configuration not stated)	nt	nt	nt	nt	-0.43
N#CCc1nc(CSc2nc3ccccc3s2)cs1	98*	28	0.7	0	-0.28
O=C(COc1cccc2cccnc12)N1CCc2ccccc2C1	88*	-223	3.2*	0.1	0.33
CN(C(=O)COC(=O)c1ccc(Cl)cc1N)C1CCS(=O)(=O)C1 (configuration not stated)	-33	-5	1.1	1.3	-0.23
CSc1nnc2c3ccccc3c3ccccc3c2n1	28	0	1	0.7	nt
CCOc1ccc(C(=S)NC2CCCCC2)cc1OC	13	0	1	0.9	1.2
CC(C)(C)C1CC=C2C(C#N)=C(N)C(C#N)(C#N)C(c3cccs3)C2C1 (configuration not stated)	57*	90*	0.1	0.4	nt
O=C(NC1=NCCS1)NC12CC3CC(CC(C3)C1)C2	19	15	0.8	0.8	0.67
Cc1cc(C)c2cc3c(N)c(C(=O)N4CCc5ccccc5C4)sc3nc2c1	13	16	0.8	0.9	0.25
CC1CCCN(Cc2nc3c(c(=O)n(C)c(=O)n3C)n2CCCc2ccccc2)C1 (configuration not stated)	11	62*	0.4	0.9	-2.7
CCN(C(=O)c1cc2cc(OC)ccc2oc1=O)c1ccccc1	16	36	0.6	0.8	0.24
COC(=O)Cc1[nH]nc2c1C(c1c[nH]c3ccccc13)C(C#N)=C(N)O2 (configuration not stated)	52*	26	0.7	0.5	0.85
O=C(CSC1=NCCS1)N1CCCCCC1	57*	-3	1	0.4	0.47
Cc1ccc(C(=O)/C=C/c2cn(CN3CCN(C)CC3)c3ccccc23)cc1	32	79*	0.2	0.7	-1.2
CN1C(=O)C(CC(=O)N2CCN(C(c3ccccc3)c3ccccc3)CC2)N(C)C1=O (configuration not stated)	0	2	1	1	0.16
CCCCn1nc(C(=O)O)ccc1=O	8	9	0.9	0.9	0.5
SMILES	CYP2C19 inh	CYP2C9 inhib	CYP2C9 activ	CYP2C19 act	Cav32 inh
Cc1cc(C)c2c(n1)nn1c(C3CC3)cc(C(F)(F)F)nc21	nt	nt	nt	nt	-0.86
Cc1cccc2cc(C(c3nnnn3C(C)(C)C)N(Cc3ccco3)CC3CCCO3)c(=O)[nH]c12 (configuration not stated)	24	56*	0.4	0.8	-1.1
Cc1ccc(C2C=C(c3ccccc3)Nc3ncnn32)cc1 (configuration not stated)	nt	nt	nt	nt	-0.46
CC(C)NC(=O)c1ccc(C2SCC(=O)N2Cc2ccccc2)cc1 (configuration not stated)	nt	nt	nt	nt	0.79
O=C(NCc1ccco1)Nc1ccc(Br)cc1	64*	64*	0.4	0.4	-0.2
O=C(NCc1ccco1)c1ccc2c(=O)n(Cc3ccco3)c(SCC(=O)N3CCCC3)nc2c1	23	64*	0.4	0.8	-0.27
CCN(CC(=O)NCc1ccc(F)cc1)Cc1nc2cc(Cl)ccc2c(=O)[nH]1	41	60*	0.4	0.6	-1.5
COC(=O)c1ccc(CNC(=O)/C=C/c2cc([N+](=O)[O-])ccc2OC(F)F)cc1	11	1	1	0.9	0.011
COc1ccc(OC)c(-n2nnnc2SCC(=O)Nc2ccc(C(=O)N3CCCCC3)cc2)c1	78*	67*	0.3	0.2	-1.1
COC(=O)CSc1nc(N)c(C#N)c(C(C)C)c1C#N	59*	48	0.5	0.4	0.93
Clc1ccc(-n2nnnc2SCc2c(-c3ccccc3)nc3sccn23)cc1	25	89*	0.1	0.8	-4.7
COC(=O)C(C)Sc1nnc(Cc2cc(=O)[nH]c(=O)[nH]2)n1-c1cc(C)ccc1C (configuration not stated)	1	-1	1	1	0.86
